D2 PAM-1: human D2 receptor positive allosteric modulation; 360,000 tested, 0.23% active; P14416; DiscoveRx D2 beta-arrestin cells, luminescence, 90 min; 100% = 57 uM dopamine signal; potentiation, % (test concentration not listed); AID 624464; in the data active means potentiation above about 50%; inconclusive means mostly about 30% to 49%
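D2 cells co-treated with compound plus 50 nM dopamine (EC20) for 90 min at 37 deg C to detect potentiation. Beta-arrestin recruitment was read as enzyme-fragment luminescence after 1 h at ambient temperature. Full response was set by 57 uM dopamine.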
D2 PAM-2: D2 dopamine receptor (human) potentiation; 340,000 tested, 0.34% active; P14416; potentiation, % at 10 µM; HEK293 T-REx D2, calcium flux, EC20 dopamine potentiation;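 active means potentiation over 3 SD above the plate norm, cut at about 30% in these data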; further: 0% is about no effect
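Using a no-wash calcium dye in inducible, force-coupled HEK293 Trex cells expressing D2, we tracked fluorescence each second for 180 s after compound, then for 180 s after EC20 dopamine to detect augmented signalling.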
D2 ag-1: activates the human D2 dopamine receptor; activation, % (no concentration beside the values); 360,000 tested, 0.084% active; P14416; DiscoveRx PathHunter D2 beta-arrestin, luminescence, 90 min; 100% = 57 uM dopamine signal; in the data active means activation above about 40%; inconclusive means between about 15% and that limit
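Agonist mode: compounds alone added to overnight-plated D2 PathHunter cells for 90 min at 37 C, with 57 uM final dopamine (EC100) defining full response. Beta-arrestin recruitment detected by chemiluminescent reagent, read after 1 h at ambient temperature.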
D2 ag-2: activates the human D2 dopamine receptor; P14416; AID 485358; 340,000 tested, 0.53% active; HEK293 T-REx D2 cells, calcium flux agonist mode; activation, % at 2 µM;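 active means activation over 3 SD above normal in the single-dose calcium agonist read, cut at about 30% in these data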; further: 0% is about no effect
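Tetracycline-induced HEK293 T-REx cells with force-coupled D2 receptor, plated overnight at 30 C, loaded with no-wash calcium dye. After a 10 s baseline, compound was pin-added and calcium flux read kinetically for 180 s; calcium rises flagged agonists.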
D2 antag: D2 dopamine receptor (human) antagonism; 340,000 tested, 2% active; inhibition, % at 10 µM; P14416; HEK293 TREx D2 cells, calcium flux, dopamine EC80; in the data active means inhibition above about 30%; inactive means below that, where a call was filed; further: 0% is about no effect
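Calcium mobilization kinetics were recorded at 1 s intervals in tetracycline-induced HEK293 T-REx D2 cells, first for 180 s after compound addition and then 180 s after EC80 dopamine.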
D3 ag: activates human D3 dopamine receptor beta-arrestin recruitment. shares compounds with D2 ag-2. DiscoveRx D3 beta-arrestin cells, luminescence, 90 min. Potency, µM (series often up to 76.9 µM), without a hit: top-dose activation, most hits filed as activators. 2,300 tested, 4% active. AID 720506;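 further: potency means the concentration at half of the fitted maximal effect; 100% = dopamine control response; nearly all actives have a fitted effect of over 70% in size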
Target sequence (P35462 whole entry, looked up): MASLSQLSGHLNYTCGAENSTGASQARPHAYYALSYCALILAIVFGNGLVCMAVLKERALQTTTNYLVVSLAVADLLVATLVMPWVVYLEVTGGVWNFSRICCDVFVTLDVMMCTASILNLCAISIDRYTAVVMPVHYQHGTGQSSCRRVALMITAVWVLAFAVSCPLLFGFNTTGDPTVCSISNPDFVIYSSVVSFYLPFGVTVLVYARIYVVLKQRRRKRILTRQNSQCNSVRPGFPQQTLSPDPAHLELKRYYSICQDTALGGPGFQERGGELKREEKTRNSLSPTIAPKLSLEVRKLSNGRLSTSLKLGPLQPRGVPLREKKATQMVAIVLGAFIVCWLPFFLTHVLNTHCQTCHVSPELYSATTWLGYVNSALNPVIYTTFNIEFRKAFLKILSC
D2 ag-3: activates human D2 dopamine receptor in D3 counterscreen; shares compounds with D2 ag-2; DiscoveRx PathHunter D2 beta-arrestin, luminescence, 90 min; response scale: percent relative to full dopamine signal; Potency, µM (highest dose often 76.9 µM), inactives show at the top dose activation, hits mostly activators; 2,300 tested, 5.9% active; AID 720507; further: potency means the concentration at half of the fitted maximal effect; % of control where 0% means no effect; nearly all actives have a fitted effect of over 70% in size
* = called active by the depositor. Compounds with a hit are over-represented: about 2.4% of the library has one in this group of screens. Unless noted, the call rests on the fitted dose curve; in most records, active means well fitted activation curve with a large enough effect; inconclusive means small, poorly fitted or top-dose-only effect; inactive means flat fitted curve, though single readings scatter.

Screening CC(=O)Nc1ccc(SCCN2CC[C@@H](C)CCC2=O)cc1 returned D2 PAM-1 -4, D2 PAM-2 -5, D2 ag-1 -4, D2 ag-2 0, D2 antag -2, D3 ag 0% and D2 ag-3 -4%.
`O=C(Nc1cc(Cl)ccc1Cl)c1cc(S(=O)(=O)N2CCCc3ccccc32)ccc1F` gave D2 PAM-2 5.
For O=C(CCN1CCN(c2ccccc2F)CC1)Nc1ccccc1Cl the results were D2 PAM-1 -10, D2 PAM-2 -24, D2 ag-1 -1, D2 ag-2 70*, D2 antag 88*, D3 ag -3% and D2 ag-3 21%.
For CCCC(=O)Nc1cc(C)c(O)c(-c2nc3ncccc3o2)c1 the results were D2 PAM-2 -2 and D2 ag-2 0.
Screening COc1ccc(CN(C(=O)/C=C/C(=O)c2ccc(OC)cc2O)C(C(=O)NC2CCCCC2)c2ccncc2)cc1 (stereo unspecified) returned D2 PAM-1 -2, D2 PAM-2 -27, D2 ag-1 0, D2 ag-2 35*, D2 antag 1, D3 ag -9% and D2 ag-3 -4%.
Screening CCC1CCc2c(sc(NC(=O)C3CC=CCC3C(=O)O)c2C#N)C1 (stereo unspecified) returned D2 PAM-1 8, D2 PAM-2 -19, D2 ag-1 inconclusive, D2 ag-2 62*, D2 antag 29, D3 ag 16µM* and D2 ag-3 inconclusive.
For C=CCc1cc(C)ccc1OCC(O)CN1CCN(c2ccccc2)CC1 (stereo unspecified) the results were D2 PAM-1 -13, D2 PAM-2 -28, D2 ag-1 6, D2 ag-2 62*, D2 antag 80*, D3 ag 0.63µM* and D2 ag-3 14%.
O=[N+]([O-])c1ccc(O)c(-c2cc(C(F)(F)F)nc(-c3ccccc3)n2)c1 was read as D2 PAM-1 7, D2 PAM-2 -5, D2 ag-1 0, D2 ag-2 14, D2 antag 21, D3 ag inconclusive and D2 ag-3 2%.
`Cc1ccc(CN2CCN(CCCc3ccccc3)CC2CCO)cc1` (stereo unspecified) gave D2 PAM-1 -23, D2 PAM-2 -30, D2 ag-1 -1, D2 ag-2 53*, D2 antag 49*, D3 ag -2% and D2 ag-3 3%.
`Cc1cccc(OCc2nnc(SCC(=O)N3CCCC3)o2)c1` gave D2 PAM-1 -3, D2 PAM-2 6, D2 ag-1 10, D2 ag-2 -1 and D2 antag 11.
Screening COc1cccc(C(=O)O[C@H]2[C@H](C)NS(=O)(=O)[C@H]3C[C@@H]4C=C[C@]23O4)c1 returned D2 PAM-1 -3, D2 PAM-2 -31, D2 ag-1 -4, D2 ag-2 2, D2 antag 9, D3 ag -1% and D2 ag-3 -4%.
Screening O=C(c1cccs1)N1CCN(C/C=C/c2ccccc2)CC1 returned D2 PAM-1 -22, D2 PAM-2 -24, D2 ag-1 5, D2 ag-2 53*, D2 antag 69*, D3 ag inconclusive and D2 ag-3 inconclusive.
Screening Cc1ccccc1C(=O)O/N=C(\c1ccccc1)c1ccccn1 returned D2 PAM-1 13, D2 PAM-2 -24, D2 ag-1 inconclusive, D2 ag-2 77*, D2 antag 72*, D3 ag inconclusive and D2 ag-3 inconclusive.
For Cn1c(=O)cc(SCC(=O)NCCCN2CCN(c3ccc(F)cc3)CC2)c2ccccc21 the results were D2 PAM-1 -34, D2 PAM-2 -26, D2 ag-1 2, D2 ag-2 33*, D2 antag 91*, D3 ag -5% and D2 ag-3 9%.
`NC(=O)c1ccc(NC(=O)CN2CCN(c3ccccc3)CC2)cc1` gave D2 PAM-1 -15, D2 PAM-2 -22, D2 ag-1 15, D2 ag-2 72*, D2 antag 63*, D3 ag inconclusive and D2 ag-3 inconclusive.
COC(=O)C1CCN(CCCOc2ccc(CN3CCN(c4ccc([N+](=O)[O-])cc4)CC3)cc2)CC1 was read as D2 PAM-1 30, D2 PAM-2 -15, D2 ag-1 45*, D2 ag-2 69*, D2 antag 84*, D3 ag inconclusive and D2 ag-3 inconclusive.
Cc1ccc(OCC(O)CN2CCN(c3ccccc3)CC2)cc1 (stereo unspecified) was read as D2 PAM-1 -11, D2 PAM-2 -23, D2 ag-1 3, D2 ag-2 46*, D2 antag 62*, D3 ag 17% and D2 ag-3 5%.
`CC1(C)O[C@@H]2[C@H](O1)[C@@H](CO)O[C@H]2n1cnc2c(=O)[nH]cnc21` gave D2 PAM-1 0, D2 PAM-2 -2, D2 ag-1 -2, D2 ag-2 -1, D2 antag -9, D3 ag -3% and D2 ag-3 -2%.
CCN(CC)CCNC(=O)c1cc(-c2ccc(Br)s2)nc2ccccc12 was read as D2 PAM-1 -18, D2 PAM-2 -10, D2 ag-1 1, D2 ag-2 1 and D2 antag -29.
For CCC1(CC)NC(=O)N(CC(=O)OCC(=O)Nc2ccc(OC(F)(F)F)cc2)C1=O the results were D2 PAM-1 -3, D2 PAM-2 6, D2 ag-1 0, D2 ag-2 1, D2 antag 61*, D3 ag -1% and D2 ag-3 -2%.
`COc1cccc(OC)c1C(=O)N1CCN(Cc2ccc3c(c2)OCO3)CC1` gave D2 PAM-1 -10, D2 PAM-2 -2, D2 ag-1 -3, D2 ag-2 0 and D2 antag 20.
`CCCCN(CC)CCCNC(=S)Nc1ccc2nc3n(c(=O)c2c1)CCCCC3` gave D2 PAM-1 -2, D2 PAM-2 -31, D2 ag-1 10, D2 ag-2 86*, D2 antag 60*, D3 ag -6% and D2 ag-3 26%.
Screening COc1ccc(CCNC(=O)c2cc(C3CC3)on2)cc1OC returned D2 PAM-1 -3, D2 PAM-2 -1, D2 ag-1 -4, D2 ag-2 0, D2 antag -4, D3 ag -10% and D2 ag-3 0%.
`O=[N+]([O-])c1nn(-c2ccc3c(c2)OCCO3)n(O)c1=Nc1ccccc1` gave D2 PAM-1 inconclusive, D2 PAM-2 9, D2 ag-1 inconclusive, D2 ag-2 -1 and D2 antag -4.
Screening CCN(CC)c1ccc(NC(=S)NC(=O)Cc2ccccc2)cc1 returned D2 PAM-1 0, D2 PAM-2 -21, D2 ag-1 0, D2 ag-2 73*, D2 antag 77*, D3 ag -1% and D2 ag-3 0%.

Screening data deposited in PubChem BioAssay by National Center for Advancing Translational Sciences (NCATS).
